# Experimental data from the supplement of paper PMC13380429.
# What was measured:
# [1] = test system: Vero E6 infected with SARS-CoV-2; assay: morphology score (similarity to uninfected cells); higher = more like uninfected cells; settings: 24 h
# [2] = test system: Vero E6 infected with SARS-CoV-2; assay: SARS-CoV-2 infection rate relative to infected DMSO; higher = more infection, active = 60 or less; settings: 24 h
Compound,morphology score [1],SARS-CoV-2 infection rate [2]
NC[C@H]1O[C@H](O[C@H]2[C@H](O)[C@@H](O[C@H]3O[C@H](CO)[C@@H](O)[C@H](N)[C@H]3O)[C@H](N)C[C@@H]2N)[C@H](N)C[C@@H]1O [tobramycin] (10 µM),0.095,113% (inactive)
CN(C)CCCCC(=O)Nc1ccc(NC(=S)NC(=O)c2ccc(C(C)(C)C)cc2)cc1 [tenovin-6] (0.833333 µM),-0.102,86% (inactive)
COc1ccc(C(=O)CC2(O)C(=O)Nc3c(Cl)ccc(Cl)c32)cc1 (stereo unspecified) (0.833333 µM),0.00554,95% (inactive)
CSc1ccc([C@H]2CN3CCC[C@H]3c3ccccc32)cc1 (racemic) (10 µM),0.328,86.5% (inactive)
Cc1cccc(Nc2nc(-c3ccncc3)cs2)c1 (0.833333 µM),0.455,61% (inactive)
CNC(=O)c1cccc(-c2ccc3c(N4CCOC[C@@H]4C)nc(N4CCOC[C@@H]4C)nc3n2)c1 (10 µM),-0.219,108% (inactive)
Cc1ccc(S(=O)(=O)N2CCC[C@H]2c2ccc(F)cc2)cc1 (10 µM),-0.114,110% (inactive)
CN[C@H]1CC[C@@H](c2ccc(Cl)c(Cl)c2)c2ccccc21 (0.833333 µM),0.143,89.5% (inactive)
Cc1cc(Cn2nnc3c(-c4ccco4)nc(N)nc32)ccc1N [vipadenant] (10 µM),0.0562,110% (inactive)
OCCCNc1cc(-c2ccnc(Nc3cccc(Cl)c3)n2)ccn1 (10 µM),-0.158,98% (inactive)
CCCCCCN(CCCCCC)C(=O)Cc1c(-c2ccc(F)cc2)[nH]c2ccccc12 (10 µM),-0.0301,106% (inactive)
O=C(/C=C/c1ccccc1)NC(NC(=S)Nc1cccc2cccnc12)C(Cl)(Cl)Cl (stereo unspecified) [salubrinal] (10 µM),-0.178,108% (inactive)
C[C@@]1(CO)[C@H](O)CC[C@@]2(C)[C@H]1CC[C@H]1C[C@@H]3C[C@@]12CC[C@]3(O)CO [aphidicolin] (0.833333 µM),-0.0875,106% (inactive)
CC(CN1c2ccccc2Sc2ccccc21)N(C)C (stereo unspecified) [promethazine] (10 µM),0.528,67.5% (inactive)
c1ccc(CC2=NCCN2)cc1 [tolazoline] (10 µM),0.146,99.5% (inactive)
CN1CC(O)C2=C/C(=N/NC(N)=O)C(=O)C=C21 (stereo unspecified) [carbazochrome] (10 µM),0.0013,113% (inactive)
Cc1cccc(/C=N/Nc2cc(N3CCOCC3)n3nc(-c4ccncc4)cc3n2)c1 (10 µM),0.261,50.5% (active)
CC(C)[C@H]1C(=O)N[C@@H](CCCNC(=N)N)C(=O)NCC(=O)N[C@@H](CC(=O)O)C(=O)N[C@H](Cc2ccccc2)C(=O)N1C [cilengitide] (10 µM),-0.377,109% (inactive)
COc1cc2c(cc1OC)CN(CCc1ccc(NC(=O)c3cc(OC)c(OC)cc3NC(=O)c3cnc4ccccc4c3)cc1)CC2 [tariquidar] (10 µM),-0.0369,108% (inactive)
Nc1nc(=O)[nH]cc1F [flucytosine] (10 µM),-0.016,107% (inactive)
Cc1csc(NC(=O)CSc2ccc(-c3ccccc3)nn2)n1 (10 µM),0.49,68.5% (inactive)

Compound,morphology score [1],SARS-CoV-2 infection rate [2]
CCN(CC)CCNC(=O)c1cc(Cl)c(N)cc1OC [metoclopramide] (10 µM),-0.00451,107% (inactive)
C[C@H]1[C@@H](O)O[C@@H]2O[C@@]3(C)CC[C@H]4[C@H](C)CC[C@@H]1[C@@]24OO3 (10 µM),0.225,84% (inactive)
Cc1cc(C)nc(NS(=O)(=O)c2ccc(NC(=S)NC(=O)COc3ccc(Br)cc3Cl)cc2)n1 (10 µM),0.0709,108% (inactive)
Cc1cc(O)c2c(c1)C(=O)c1cccc(O)c1C2=O [chrysophanic-acid] (10 µM),-0.0993,110% (inactive)
CCN(CC)CCCCC1CCN(CC(=O)N2c3ccccc3C(=O)Nc3cccnc32)CC1 (10 µM),0.0682,108% (inactive)
CCCC[C@@H](C=O)NC(=O)[C@H](CC(C)C)NC(=O)OCc1ccccc1 [calpeptin] (10 µM),0.815,12.5% (active)
COCC1(CO)C(=O)C2CCN1CC2 (stereo unspecified) (10 µM),0.212,80.5% (inactive)
CCCSc1nc(N[C@@H]2C[C@H]2c2ccc(F)c(F)c2)c2nnn([C@@H]3C[C@H](OCCO)[C@@H](O)[C@H]3O)c2n1 [ticagrelor] (10 µM),-0.0229,104% (inactive)
Oc1ccc([C@H]2COc3cc(O)ccc3C2)cc1 [equol] (10 µM),-0.116,114% (inactive)
NCC(=O)CCC(=O)O [5-aminolevulinic-acid] (10 µM),0.0459,113% (inactive)
Fc1ccc(C(c2ccccc2)(c2ccccc2F)n2ccnc2)cc1 (stereo unspecified) [flutrimazole] (10 µM),0.166,108% (inactive)
C=CC(=O)Nc1cccc(Nc2nc(Nc3ccc(Oc4ccnc(C(=O)NC)c4)cc3)ncc2F)c1 (0.833333 µM),0.147,110% (inactive)
O=C(CCCCCCC(=O)Nc1cccnc1)NO [pyroxamide] (0.833333 µM),0.0384,104% (inactive)
O=C(O)[C@@H]1C[C@@H](O)CN1 [L-hydroxyproline] (10 µM),0.203,101% (inactive)
CN(c1ccccc1CNc1nc(Nc2ccc3c(c2)CC(=O)N3)ncc1C(F)(F)F)S(C)(=O)=O (10 µM),0.0447,114% (inactive)
COc1cc(C(=O)NS(=O)(=O)c2ccccc2C)ccc1Cc1cn(C)c2ccc(NC(=O)OC3CCCC3)cc12 [zafirlukast] (10 µM),0.282,105% (inactive)
O=C1C(CC[S+]([O-])c2ccccc2)C(=O)N(c2ccccc2)N1c1ccccc1 (stereo unspecified) [sulfinpyrazone] (10 µM),0.0498,108% (inactive)
C[C@@H]1CC[C@H]2[C@@H](C)C(=O)O[C@@H]3O[C@@]4(C)CC[C@@H]1[C@]32OO4 [artemisinin] (10 µM),-0.0301,106% (inactive)
C#Cc1cccc(Nc2ncnc3cc(OCCOC)c(OCCOC)cc23)c1 [erlotinib] (10 µM),-0.159,116% (inactive)
Cc1ccc(NCCCc2ccccc2)c(N)c1 [NFKB-activation-inhibitor-II] (10 µM),0.238,102% (inactive)
CN(Cc1cnc2nc(N)nc(N)c2n1)c1ccc(C(=O)N[C@@H](CCC(=O)O)C(=O)O)cc1 [methotrexate] (10 µM),-0.183,100% (inactive)

Compound,morphology score [1],SARS-CoV-2 infection rate [2]
Cc1noc(C)c1-c1cc(O)cc([C@@H](O)c2ccccc2)c1 (10 µM),0.154,104% (inactive)
C=C1C(=O)O[C@@H]2C[C@@]3(C)CCC[C@H](C)C3=C[C@H]12 [alantolactone] (10 µM),0.304,32% (active)
CCOC(=O)[N-]c1c[n+](N2CCOCC2)no1 [molsidomine] (10 µM),0.0533,102% (inactive)
C#C[C@]1(OC(C)=O)CC[C@H]2[C@@H]3CCC4=C[C@@H](OC(C)=O)CC[C@@H]4[C@H]3CC[C@@]21C [ethynodiol-diacetate] (10 µM),-0.0396,113% (inactive)
Cc1cc(=O)n(-c2ccccc2)n1C [phenazone] (10 µM),-0.0495,108% (inactive)
O=[N+]([O-])c1cnc(Sc2nnc(O)n2-c2ccc3c(c2)OCCO3)s1 (0.833333 µM),0.392,76.5% (inactive)
Cn1cc(C(=O)c2cccc3ccccc23)cc1C(=O)O [napirimus] (10 µM),0.122,107% (inactive)
Fc1ccc(-n2cc(CCCCN3CCC4(CC3)OCc3ccccc34)c3ccccc32)cc1 [siramesine] (0.833333 µM),0.0919,94.5% (inactive)
O=C(NCC(=O)N1CCCC1)Nc1ccc2cnccc2c1 (10 µM),0.182,98% (inactive)
COc1ccc2[nH]cc(CCNC(C)=O)c2c1 [melatonin] (10 µM),0.0444,105% (inactive)
CC1(C)C[C@@H]1C(=O)N/C(=C\CCCCSC[C@H](N)C(=O)O)C(=O)O [Cilastatin Sodium] (10 µM),0.215,88.5% (inactive)
CC(=O)c1cc2c(o1)C(=O)c1ccccc1C2=O [napabucasin] (0.833333 µM),0.309,89% (inactive)
CCn1nc(C)c2c1C(c1ccccc1)=NCC(=O)N2 [ripazepam] (10 µM),0.0297,109% (inactive)
CCN[C@@H](C)Cc1cccc(C(F)(F)F)c1 [dexfenfluramine] (10 µM),-0.224,112% (inactive)
C[C@]12CC[C@H](O)C[C@H]1CC[C@@H]1[C@@H]2CC[C@]2(C)[C@@H](C3=CC(=O)OC3)CC[C@]12O [digitoxigenin] (0.833333 µM),-0.0679,108% (inactive)
COc1cc(N)c(Cl)cc1C(=O)CCC1CCN(CCNS(C)(=O)=O)CC1 (10 µM),0.0872,97.5% (inactive)
COc1ccc(O)cc1 [mequinol] (10 µM),-0.0349,105% (inactive)
O=C(O)CCc1ccc(NCc2cccc3c2CCCN3CCOc2ccccc2)cc1F (10 µM),-0.0144,110% (inactive)
CSc1nc(-c2ccc(F)cc2)c(-c2ccnc(N[C@@H](C)c3ccccc3)c2)[nH]1 (10 µM),-0.159,107% (inactive)
O=C(NCCN1CCOCC1)c1ccc(Cl)cc1 [moclobemide] (10 µM),0.182,103% (inactive)
CN1CCN(c2cc3c(cc2F)c(=O)c(C(=O)O)cn3-c2ccc(F)cc2)CC1 [difloxacin] (10 µM),-0.0785,99.5% (inactive)
